From PubChem BioAssay
Activity calls are given as the source filed them. The rule behind the calls is not given here.

target: Pantothenate synthetase (Mycobacterium tuberculosis (strain ATCC 25618 / H37Rv)) (UniProt P9WIL5); assay: Coupled enzyme confirmation of inhibitors against recombinant Mtb PanC (AID 375); settings: coupled enzyme assay; at 10 µM, stronger effect = higher value;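 note: 0% = full reaction with vehicle and 100% = no enzyme background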
Sequence (P9WIL5 whole entry, looked up): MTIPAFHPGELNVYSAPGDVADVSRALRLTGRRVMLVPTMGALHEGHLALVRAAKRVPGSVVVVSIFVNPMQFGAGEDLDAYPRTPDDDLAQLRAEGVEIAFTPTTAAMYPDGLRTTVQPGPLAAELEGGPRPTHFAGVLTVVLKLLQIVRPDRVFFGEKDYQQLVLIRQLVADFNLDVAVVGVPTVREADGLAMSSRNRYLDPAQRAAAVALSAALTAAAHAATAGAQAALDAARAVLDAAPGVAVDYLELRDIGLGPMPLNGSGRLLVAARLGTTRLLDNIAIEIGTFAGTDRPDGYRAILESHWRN

Compound	inhibition
CCOC(=O)c1[nH]c(C)c(C(=O)N(C)C)c1C	0% (inactive)
NC(CO)C(=O)NNCc1ccc(O)c(O)c1O (stereo not given)	0% (inactive)
COc1cccc(CN(C(=O)c2cc3ccccc3oc2=O)C2CC2)c1	8% (inactive)
O=C(OCCCCN1C(=O)c2ccccc2C1=O)c1n[nH]c2ccccc12	2% (inactive)
CCOC(=O)CSc1nc2sc(C)c(C)c2c(=O)[nH]1	0% (inactive)
CCC1(C(=O)OC)NC(c2cccc(F)c2)C2C(=O)N(C)C(=O)C21 (stereo not given)	3% (inactive)
Cc1cc(C(=O)Nc2cccc(O)c2)c(C)o1	20% (inactive)
CC(C)Cn1c(=O)c(C(=O)NCc2ccccn2)c(O)c2ccccc21	0% (inactive)
CCCCn1c(NC(=O)CC)c(C#N)c2nc3ccccc3nc21	4% (inactive)
COC(=O)c1ccc(COc2ccc(C3C4=C(CCCC4=O)Nc4onc(C)c43)cc2)cc1 (stereo not given)	0% (inactive)
O=S(=O)(c1ccccc1)c1nc(-c2ccco2)oc1NCCCN1CCOCC1	0% (inactive)
C/C=C/COC(=O)c1[nH]c2c(c1C)C(=O)CC(c1ccco1)C2 (stereo not given)	6% (inactive)
O=C(CCCN1C(=O)c2ccccc2C1=O)Oc1ccc(F)cc1	1% (inactive)
O=P1(O)C=C(c2ccccc2)NC(c2ccccc2)=C1	0% (inactive)
CCC(Sc1ccc2nnc(-c3ccc(F)cc3)n2n1)C(=O)OC (stereo not given)	0% (inactive)
CN(CC(=O)N1CCN(c2ccccn2)CC1)S(=O)(=O)c1ccc2ccccc2c1	0% (inactive)
Cc1coc(NC(=O)CSc2nc(-c3ccncc3)cc(C(F)(F)F)c2C#N)n1	0% (inactive)
CCOC(=O)N1CCN(c2ncnc3c2[nH]c2ccc(OC)cc23)CC1	0% (inactive)
COc1ccc(S(=O)(=O)NCc2ccc3c(c2)OCO3)cc1C(=O)O	5% (inactive)
Cc1ccc(C)c(C(=O)CC2(O)C(=O)N(C)c3ccccc32)c1 (stereo not given)	0% (inactive)

Compound	inhibition
CC1(C)CC(=O)c2cnc(NCc3ccco3)nc2C1	0% (inactive)
COc1ccc2cc(C#N)c(SCC(=O)N3CCCC3)nc2c1	7% (inactive)
Cc1cc(=O)n(CCO)c(O)c1C#N	0% (inactive)
Cc1nc(CCNC(=O)c2ccccc2)cs1	0% (inactive)
Cc1ccccc1-n1c(SCc2c(C)noc2C)nnc1-c1ccncc1	0% (inactive)
COc1ccc(N2C(=O)CC(N3CCN(S(=O)(=O)c4c(F)cccc4F)CC3)C2=O)cc1OC (stereo not given)	1% (inactive)
Nc1nc2ccccc2n1C(=O)CCc1ccccc1	0% (inactive)
Cc1ccc(CCNC(=O)C2CCCN2S(=O)(=O)c2ccc3c(c2)CCC(=O)N3)cc1 (stereo not given)	6% (inactive)
CN(C)c1nc(SCCOC(=O)c2ccccc2)nc(N(C)C)n1	6% (inactive)
Cn1nc(C(=O)N2CCOCC2)c2ccccc2c1=O	0% (inactive)
CC1CCN(c2oc(-c3cccc4ccccc34)nc2C#N)CC1	0% (inactive)
Cc1ccc(-n2ncc(C(=O)N3CCc4ccccc4C3)c2NC(=O)c2ccco2)cc1C	0% (inactive)
Cc1cc(C)cc(NS(=O)(=O)c2ccc3[nH]c(=O)[nH]c3c2)c1	0% (inactive)
CC1CCCN(c2ccc(C(=O)NCc3cccs3)cn2)C1 (stereo not given)	1% (inactive)
CCCn1cc(SCC(N)=O)c2ccccc21	0% (inactive)
O=S(=O)(c1ccccc1)c1nc(-c2cccs2)oc1NCC1CCCO1 (stereo not given)	3% (inactive)
CC1CCN(C(=O)CSc2nc3c(cnn3-c3ccccc3)c(=O)[nH]2)CC1	0% (inactive)
CCN1C(=O)CC(N2CCC(Nc3ccc(F)cc3)CC2)C1=O (stereo not given)	0% (inactive)
O=C(Nc1cccc(Cl)c1)N1CCN(c2ncccn2)CC1	1% (inactive)
Cc1cc(C)c2c(n1)nn1c(NCCCN3CCOCC3)cc(C)nc21	9% (inactive)
